Drawing on PubChem BioAssay (NCI), this text covers growth for 40 compounds.

This is part of a sample that, as a whole, favours compounds with a hit. Of some 83,000 tested, about 20% had one in any assay.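 Single-concentration screen, 48 h exposure, 96-well plates. Endpoint: percent growth. Below 10 = active.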 Unmarked numbers belong to inactive results. Calls of active or inactive are those of the source.

This test relates to CCRF-CEM leukemia. Put plainly: NCI-60 one-dose screen, 48 h (100 = growth as untreated, 0 = no growth, -100 = all killed). The settings on record: 10 µM unless noted. On the procedure: Growth inhibition of the CCRF-CEM human tumor cell line is measured as a screen for anti-cancer activity. Cells are grown in 96 well plates and exposed to the test compound for 48 hours. Compounds are tested at a single concentration, which is 10^-5 M for most compounds. The reported endpoint is percent growth (GI% or GIPRCNT), where numbers from 0 - 100% represent growth inhibition, and numbers from -100% - 0 represent cell death. For example, a value of 40 represents 60% growth inhibition. A value of 0 means no net growth occurred over the course of the experiment. A value of -40 indicates 40% of cells at the beginning of the experiment died by the end of the experiment. A value of -100 means all cells are dead at the end of the experiment.
NCI-60 Human Tumor Cell Lines Screen was performed using the standard one-dose NCI protocol, which is described in more detail at https://dtp.cancer.gov/discovery_development/nci-60/default.htm.
Compounds with GIPRCNT values below 10 were considered active. Activity score was based on GIPRCNT using the following formula: […]
Score is 0 for GIPRCNT values of 100 or above, 50 for GIPRCNT values of 0, and 100 for GIPRCNT values of -100.
Regarding `C[n+]1c2ccccc2c(Nc2ccc(N3CCCCC3)cc2)c2[nH]c3ccccc3c21`, the growth was -49.3% (active).

Take `COc1ccc(-c2c(-c3cc(OC)c(OC)c(OC)c3)noc2N)cc1`: the growth was 9.85% (active).

`CN1C(=O)/C(=C/c2nc(-c3cccc(F)c3)n3ccccc23)c2ccccc21`: the growth is 88.9%.

For `O=C1NC(=O)/C(=C\c2ccccc2)C2=C1CCCC2`, the growth is 35.8%.

With `O=C1C(Cl)=C(N=Nc2c(Cl)c(O)c3ccccc3c2O)C(=O)c2ccccc21`, the growth was 43.5%.

Consider `CC(C)(C)c1ccc(S(=O)(=O)O)s1`, for which the growth is 102%.

For `CSC1=Nc2c(c(C)c(-c3ccccc3)n2CCCN2CCCCC2)C2=NC(=O)C[C@H](C)N12`, the growth is 20.7%.

For `O=C(CSc1nnc(Nc2ccccc2)s1)NCCc1ccc(F)cc1`, the growth is 117%.

As for `CC(C)C(=O)Cc1cnccn1`, the growth was 115%.

In the case of `COc1ccc(/C=C2\NC(=S)NC2=O)cc1`, the growth is 105%.

Take `COc1cc(/C=C/C(=O)N2CCN(C(=O)/C=C/c3ccccc3)CC2)cc(OC)c1OC`: the growth is 100%.

As to `COc1ccc(-c2nnc(COc3ccc(NC(=O)Nc4cc(C(F)(F)F)cc(C(F)(F)F)c4)cc3F)o2)cc1`, the growth is 16.2%.

As to `O[C@@H]1Cc2ccc3ccccc3c2N[C@H](c2ccoc2)C1`, the growth is 81.3%.

In the case of `CCCCCCCCCCCCCCCCCc1nccn1CCO`, the growth was 79.7%.

Take `COc1cc(C(=O)/C=C/c2cccnc2Nc2ccccc2)cc(OC)c1OC`: the growth was -16% (active).

Take `O=C(Nc1cccc(C(F)(F)F)c1)Nc1ccc(OCc2nnc(-c3ccc(Cl)cc3)o2)c(F)c1`: the growth was 60.8%.

Regarding `CO[C@H]1/C=C/O[C@@]2(C)Oc3c(C)c(O)c4c(O)c(c(/C=N/N5CCN(C)CC5)c(O)c4c3C2=O)NC(=O)/C(C)=C\C=C\C(C)[C@H](O)[C@@H](C)[C@@H](O)[C@@H](C)[C@@H](OC(C)=O)[C@@H]1C` (stereo not given in full), the growth was 101%.

For `COc1ccc(-c2nc3sccn3c2-c2ccnc(S(C)(=O)=O)n2)cc1`, the growth was 77.8%.

In the case of `O=[N+]([O-])c1ccc(N/N=C/c2c(O)ccc3ccccc23)nc1`, the growth was 2.5% (active).

Turning to `Nc1ccccc1-c1ccc([N+](=O)[O-])cc1`, the growth was 24.6%.

For `Cn1cc(-c2csc(-c3cn(C)c4ncccc34)n2)c2cc(F)cnc21`, the growth was 67.4%.

In the case of `O=[N+]([O-])c1cnc(Sc2ccncn2)c([N+](=O)[O-])c1`, the growth was -49.2% (active).

`CCOC(=O)C1=C(C)N2C(=NC3=C(CCC/C3=C\c3ccc(Cl)cc3)C2c2ccc(Cl)cc2)S1` (stereo not given): the growth was -17% (active).

In the case of `COc1ccc2nccc(/C=C/c3ccnc4ccc(OC)cc34)c2c1`, the growth is 59.6%.

In the case of `CC[N+](CC)(CCOCCOCC[N+](CC)(CC)Cc1ccc([N+](=O)[O-])cc1)Cc1ccc([N+](=O)[O-])cc1`, the growth was 102%.

With `COc1ccc(-c2cc(Cc3cccs3)c(=O)n(Cn3ccc4ccccc43)n2)cc1`, the growth was 66%.

Consider `O=C(Nc1ccc(Nc2ccncc2)cc1)c1ccc(Nc2ccnc3ccc([N+](=O)[O-])cc23)cc1[N+](=O)[O-]`, for which the growth was 98.8%.

As for `O=C(CCc1nnc2sc(-c3ccc(Cl)cc3Cl)nn12)c1nc2ccccc2[nH]1`, the growth is 10.9%.

As for `Cn1cc(-c2csc(-c3cn(C)c4ncccc34)n2)c2cccnc21`, the growth is 87.3%.

On to `Nc1ccc(C2=Nc3cccc4cccc(c34)S2)cc1`, for which the growth was 68.4%.

As for `O=c1c(O)cccn1CCCNCCCN(CCCn1cccc(O)c1=O)CCCn1cccc(O)c1=O`, the growth is 147%.

With `COc1ccc(/C=N/NC(=O)c2ccc(S(C)(=O)=O)cc2)cc1OC`, the growth is 103%.

As to `O=C(Cn1ccnc1)NC(c1ccccc1)c1ccccc1`, the growth was 108%.

As for `COc1ccc(-c2cc(Cc3cccs3)c(=O)n(Cn3cncn3)n2)cc1`, the growth was 102%.

As for `O=C(Nc1ncc([N+](=O)[O-])s1)c1cccc([N+](=O)[O-])c1`, the growth is 33%.

Turning to `c1csc([C@@H]2C[C@@H]3Cc4ccc5ccccc5c4N2O3)c1`, the growth was 75.8%.

As to `Cc1cc(=O)n2n1-c1ccc(Cl)cc1NC(=O)C2`, the growth is 82.6%.

For the compound `O=C(/C(=C/c1cccc([N+](=O)[O-])c1)c1ccccc1)c1ccccc1`, the growth is 1.9% (active).

Consider `O=C(CCc1nnc(SCc2ccccc2)s1)c1nc2ccccc2[nH]1`, for which the growth was 68.1%.

Regarding `Cc1cc2c(C#N)n3c(c2cc1C)C(=O)C(c1ccccc1)Oc1ccccc1-3` (stereo not given), the growth is 19.4%.
